{
  "source": "the supplement of paper PMC13380429",
  "data": [
    {"test_system": "Vero E6 infected with SARS-CoV-2", "experiment": "morphology score (similarity to uninfected cells); higher = more like uninfected cells", "conditions": "24 h", "values": [
      {"smiles": "O=C(NC[C@H](O)CN1CCc2ccccc2C1)c1cc(NC2COC2)ncn1", "note": "(10 µM)", "morphology score": -0.0443},
      {"smiles": "N#Cc1c(N)nc(SCc2csc(-c3ccc(Cl)cc3)n2)c(C#N)c1-c1ccc(OCCO)cc1", "note": "[capadenoson] (10 µM)", "morphology score": -0.145},
      {"smiles": "CCc1nc(C)ccc1O", "note": "[emoxipin] (10 µM)", "morphology score": 0.143},
      {"smiles": "CC(C)[C@H]1c2ccc(F)cc2CC[C@@]1(CCN(C)CCCc1nc2ccccc2[nH]1)OC(=O)C1CC1", "note": "(0.833333 µM)", "morphology score": 0.0422},
      {"smiles": "CN1CCN(Cc2ccc(-c3cnc4[nH]cc(-c5ccc6[nH]ccc6c5)c4c3)cc2)CC1", "note": "(0.833333 µM)", "morphology score": 0.84},
      {"smiles": "CCOC(=O)COc1ccc2c(=O)cc(-c3ccccc3)oc2c1", "note": "[efloxate] (10 µM)", "morphology score": 0.19},
      {"smiles": "COc1cc2c(cc1O)C(CCc1ccc(Cl)cc1)N(C)CC2", "note": "(stereo not given) (10 µM)", "morphology score": 0.298},
      {"smiles": "CCCC[C@H]1C(=O)N(c2ccccc2)N(c2ccc(O)cc2)C1=O", "note": "[oxyphenbutazone] (0.833333 µM)", "morphology score": 0.131},
      {"smiles": "C[C@H](CCC(=O)NCCS(=O)(=O)O)[C@H]1CC[C@H]2[C@@H]3[C@H](O)C[C@@H]4C[C@H](O)CC[C@]4(C)[C@H]3C[C@H](O)[C@]12C", "note": "[taurocholate] (10 µM)", "morphology score": -0.0884},
      {"smiles": "CC(=O)Nc1ccc(CC(=O)O)cc1", "note": "[actarit] (10 µM)", "morphology score": 0.181},
      {"smiles": "O=c1cc(-c2ccc(O)cc2)oc2cc(O)cc(O)c12", "note": "[apigenin] (10 µM)", "morphology score": 0.129},
      {"smiles": "Cc1ncc(C[n+]2csc(CCOP(=O)(O)OP(=O)(O)O)c2C)c(N)n1", "note": "[thiamine-pyrophosphate] (10 µM)", "morphology score": 0.112},
      {"smiles": "O=C(c1ccc(F)cc1)C1CCN(CCCCc2ccccc2)CC1", "note": "[4-(4-fluorobenzoyl)-1-(4-phenylbutyl)-piperidine] (10 µM)", "morphology score": -0.00104},
      {"smiles": "Nc1nc(O)c2nc(Br)n([C@@H]3O[C@@H]4COP(=O)(O)O[C@H]4[C@H]3O)c2n1", "note": "[8-bromo-cGMP] (10 µM)", "morphology score": 0.0521},
      {"smiles": "CCN(CC)CCOCCOC(=O)C(CC)(CC)c1ccccc1", "note": "[oxelaidin] (10 µM)", "morphology score": 0.423},
      {"smiles": "CC(=O)Nc1nc2c(Oc3cc(-c4ccc(C(F)(F)F)cc4)ncn3)cccc2s1", "note": "(10 µM)", "morphology score": 0.163},
      {"smiles": "c1ccc(-c2ccc(CNc3nc(-c4ccccn4)nnc3-c3ccccc3)cc2)cc1", "note": "(10 µM)", "morphology score": -0.0584},
      {"smiles": "CC[C@H](NC(=O)c1c(O)c(-c2ccccc2)nc2ccccc12)c1ccccc1", "note": "[talnetant] (10 µM)", "morphology score": -0.0287},
      {"smiles": "Sc1nc2ccccc2s1", "note": "[benzo[d]thiazole-2(3H)-thione] (10 µM)", "morphology score": 0.0522},
      {"smiles": "NC[C@@H](O)CC(=O)O", "note": "[aminohydroxybutyric-acid] (10 µM)", "morphology score": 0.226},
      {"smiles": "CO[C@H]1O[C@@H]2O[C@@]3(C)CC[C@H]4[C@H](C)CC[C@@H]([C@H]1C)[C@@]24OO3", "note": "[artemether] (10 µM)", "morphology score": 0.0275},
      {"smiles": "CC[C@@]1([C@H]2O[C@H]([C@H]3O[C@@](O)(CO)[C@H](C)C[C@@H]3C)C[C@H]2C)CC[C@H]([C@@]2(C)CC[C@]3(C[C@H](O)[C@@H](C)[C@@H]([C@H](C)[C@H](OC)[C@@H](C)C(=O)O)O3)O2)O1", "note": "(10 µM)", "morphology score": 0.556},
      {"smiles": "COc1ccccc1N1CCN(CC(O)COc2cc(OC)c(OC)c(OC)c2)CC1", "note": "(stereo not given) [enciprazine] (10 µM)", "morphology score": 0.0687},
      {"smiles": "NS(=O)(=O)c1cccc2c1c([N+](=O)[O-])cc1nc(O)c(O)nc12", "note": "(10 µM)", "morphology score": -0.0523},
      {"smiles": "Oc1cc2c(c(Cl)c1O)CCNCC2c1ccccc1", "note": "(stereo not given) (10 µM)", "morphology score": 0.16},
      {"smiles": "Cc1c(NC(=O)c2cc3c(s2)CCCC3)cccc1-c1cn(C)c(=O)c(Nc2ccc(C3C(=O)N(C)CCN3C)cc2)n1", "note": "(stereo in doubt) (10 µM)", "morphology score": 0.45},
      {"smiles": "Nc1nc(N)c(N=O)c(OCC2CCCCC2)n1", "note": "(10 µM)", "morphology score": 0.621},
      {"smiles": "Nc1sc2c(c1C(=O)c1ccc(Cl)cc1)CCCC2", "note": "(10 µM)", "morphology score": 0.0676},
      {"smiles": "S=C(NCc1ccc2c(c1)OCO2)N1CCN(c2ncnc3c2oc2ccccc23)CC1", "note": "[amuvatinib] (0.833333 µM)", "morphology score": 0.0595},
      {"smiles": "CC(C)(Oc1ccc(Cl)cc1)C(=O)N1CSCC1C(=O)O", "note": "(stereo not given) [timofibrate] (10 µM)", "morphology score": 0.0255},
      {"smiles": "Cc1nc(N)sc1-c1ccnc(Nc2ccc(N3CCOCC3)cc2)n1", "note": "(0.833333 µM)", "morphology score": 0.443},
      {"smiles": "COc1cc2nc(N3CCN(C(=O)COc4c(OC)cccc4C(C)C)CC3)nc(N)c2cc1OC", "note": "(10 µM)", "morphology score": -0.065},
      {"smiles": "CC[C@H](/C=C/[C@@H](C)[C@H]1CC[C@H]2[C@@H]3CC=C4C[C@@H](O)CC[C@]4(C)[C@H]3CC[C@]12C)C(C)C", "note": "[Stigmasterol (Stigmasterin)] (10 µM)", "morphology score": 0.0238},
      {"smiles": "CCCCOc1ccc(OCCCN2CCOCC2)cc1", "note": "[pramoxine] (10 µM)", "morphology score": -0.0144},
      {"smiles": "O=C(CCCCCCCC(=O)NCCO)NCCO", "note": "[adelmidrol] (10 µM)", "morphology score": -0.0406},
      {"smiles": "CC1(C)C(=O)NC2=C1C(=O)C(=O)c1ccccc12", "note": "(0.833333 µM)", "morphology score": -0.0548},
      {"smiles": "Nn1cnc2cc3ccccc3cc2c1=O", "note": "[centazolone] (10 µM)", "morphology score": -0.195},
      {"smiles": "Cn1cc(CCn2cnc(-c3cnn(C)c3)c2-c2ccc(C#N)cc2)cn1", "note": "(10 µM)", "morphology score": 0.0344},
      {"smiles": "CCOC(=O)Nc1nc2ccccc2[nH]1", "note": "[lobendazole] (10 µM)", "morphology score": 0.0965},
      {"smiles": "CC[C@@H]1C(=O)N(C)c2cnc(Nc3ccc(C(=O)NC4CCN(C)CC4)cc3OC)nc2N1C1CCCC1", "note": "(10 µM)", "morphology score": -0.305}
    ]}
  ]
}
